Compounds without any hit were thinned out: in the full panel of roughly 83,000, 20% have a hit.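 Interpretation: 100, growth as untreated; towards 0, rising growth inhibition; 0, no net growth; 0 to -100, cell death. Compounds scoring below 10 were considered active.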 Activity calls are given as the source filed them.

The test system of this assay is KM12 colon. Briefly: NCI-60 one-dose screen, 48 h (100 = growth as untreated, 0 = no growth, -100 = all killed). As to conditions: 10 µM unless noted.
`Cc1ccc(-c2csc(NC(=O)CN3CCN(c4cc5c(cc4F)c(=O)c(C(=O)O)cn5C4CC4)CC3)n2)cc1`: the growth is 8.87% (active).

As to `O=C(Nc1ccc(-c2nc(N3CCOCC3)c3cccn3n2)cc1)Nc1cccnc1`, the growth is 9.01% (active).

Take `CC(=O)OC[C@]12CCC(C)(C)C[C@H]1[C@@]1(O)[C@H](O)C[C@@H]3[C@@]4(C)CCCNC(C)(C)[C@@H]4CC[C@@]3(C)[C@]1(C)CC2`: the growth was 113% (inactive).

On to `Cn1ccnc1C(=O)C(=O)Nc1ccc(CC(=O)Nc2ccccc2)cc1`, for which the growth was 105% (inactive).

Turning to `O=[N+]([O-])c1ccc(-c2nc(N3CCOCC3)c3c4c(sc3n2)CCCC4)cc1`, the growth is 95.5% (inactive).

`O=C1/C(=C\c2cn(-c3ccccc3)nc2-c2ccc(-c3cccs3)cc2)CCc2ccccc21`: the growth is 49.4% (inactive).

Take `Cc1ccc(-c2cc(-c3ccc(Cl)cc3)nc(NC(=O)c3cccnc3)n2)cc1`: the growth is 99.8% (inactive).

With `C[C@@H]1CCC[C@H]1CC(N)C(=O)O` (stereo partly specified), the growth was 106% (inactive).

As for `CSc1nnc(-c2cnn3c2NC(c2ccccc2)C3)n1-c1ccc(C(F)(F)F)cc1` (stereo unspecified), the growth was 49.3% (inactive).

As for `COc1ccccc1Nc1nc2c(s1)C1=CC[C@H]3[C@@H]4CC[C@H]([C@H](C)CCCC(C)C)[C@@]4(C)CC[C@@H]3[C@@]1(C)CC2`, the growth is 101% (inactive).

With `CCOC(=O)c1ccc2[nH]c(O)c(C(=Nc3ccc(N(C)C(=O)CN4CCN(C)CC4)cc3)c3ccccc3)c2c1`, the growth is -33.4% (active).

Take `COc1ccc(-c2nnc(-c3ccc4c(c3)nc(-c3ccncc3)n4C3CCCCC3)o2)cc1`: the growth is 71.9% (inactive).

Take `CCCCCCC1(C)NCCO1` (stereo unspecified): the growth is 106% (inactive).

With `O=C(CCCCCCN1CC(=O)N2[C@H](c3cc(Br)cs3)c3[nH]c4ccccc4c3C[C@H]2C1=O)NO`, the growth was 47.2% (inactive).

On to `C=CCn1c(SCC(=O)Nc2ccc(C(=O)/C=C/c3cc4cc(OC)ccc4nc3Cl)cc2)nnc1-c1ccc(Br)cc1`, for which the growth is 84.7% (inactive).

On to `O=C(COc1ccc(-c2nc3ccccc3[nH]2)cc1)N=Nc1c(O)[nH]c2ccc(Cl)cc12`, for which the growth is 15.3% (inactive).

As for `Cc1cc(=O)[nH]c2c(C#N)cnn12`, the growth was 107% (inactive).

Regarding `O=C1Nc2ccc(I)cc2C1=O`, the growth was 82.8% (inactive).

For `Fc1ccc(Nc2nc3nonc3nc2Nc2ccc(I)cc2)cc1`, the growth is 2.12% (active).

As to `CN1CCN(Cc2ccc3c(NNC(=O)c4ccccc4)nc4cc(F)ccc4n23)CC1`, the growth is 20% (inactive).

On to `O=C(Nn1c2c(sc1=NCc1ccccc1)C(=O)c1ccccc1C2=O)c1cc2ccc1CCc1ccc(cc1)CC2`, for which the growth was 74.8% (inactive).

As for `Cc1cc2c(O)c(-c3cccc(Cl)c3)c3sc(=O)oc3c2cc1C`, the growth was 64.3% (inactive).

Turning to `CC12CCC3c4ccccc4CCC3(CO1)C2` (stereo unspecified), the growth is 110% (inactive).

As to `O=C(Cn1cc(CN2CCCCCC2)nn1)Nc1ccc2c(ccn2Cc2ccccc2)c1`, the growth was 93.8% (inactive).

For `COc1cc(OC)cc(C2=C3CC[C@@H]4[C@H](CC[C@]5(C)C(=O)CC[C@@H]45)C3=CC3C(O)c4cccnc4N4C(=O)COC234)c1` (stereo partly specified), the growth was 102% (inactive).

Consider `O=C(Cn1c(-c2ccc([N+](=O)[O-])cc2)nc2ccccc21)NNC(=O)c1cccnc1`, for which the growth was 87.2% (inactive).

In the case of `CCNc1nc(-c2ccc(Cl)c(OC)c2)c(-c2ccnc(NCCCNS(=O)(=O)c3ccc(Cl)cc3)n2)s1`, the growth was 65.3% (inactive).

Turning to `COc1ccc2c(O)c(/C=C3\N=Nc4ccccc43)oc2c1C[C@@H]1CCNC[C@H]1F`, the growth was 10.9% (inactive).

In the case of `CC(C)(C)[Si](C)(C)O[C@H]1C(=O)C=CN2CC=C[C@@H]12`, the growth is 104% [100 µM] (inactive).

`CN1CCN(Cc2ccc(NC(=O)c3cncc(C#Cc4cnc(N)c5ccccc45)c3)cc2C(F)(F)F)CC1`: the growth was -86.6% (active).

Regarding `CC(C)N1CN2C(=S)NC3C2N(C1)C(=S)N3C` (stereo unspecified), the growth was 94.4% (inactive).

For the compound `COc1ccc(C(=O)Nc2cccc(C3CC(=O)c4c(cc(OC)c(OC)c4OC)O3)c2)cc1` (stereo unspecified), the growth is 13.8% (inactive).

Consider `O=c1oc2ccc([N+](=O)[O-])cc2cc1Br`, for which the growth is 107% (inactive).

Consider `CCOC(=O)c1cc2c(=O)oc3ccccc3c2oc1=O`, for which the growth was 110% (inactive).

Consider `Clc1ccc(Sc2cnc(-c3ccccc3)o2)cc1`, for which the growth is 102% (inactive).

With `CN(C)c1ccc(/C=C/C(=O)c2ccc(-n3cc(CN4CCN(c5cc6c(cc5F)c(=O)c(C(=O)O)cn6C5CC5)CC4)nn3)cc2)cc1`, the growth is 32.9% (inactive).

Values taken from PubChem BioAssay (NCI).
